In ChEMBL document CHEMBL5308504, “Tm Shift (DSF) assay results for EUbOPEN Chemogenomics Library” (2023):

Tests used:
Conditions in all cases: Compound concentration 20.0 uM, Protein concentration 2.0 uM, Result type QC Liability
[1] = target: Tyrosine-protein kinase ABL1 (Homo sapiens) (UniProt P00519)
[2] = target: Cyclin-dependent kinase 2 (Homo sapiens) (UniProt P24941)
[3] = target: Casein kinase I isoform delta (Homo sapiens) (UniProt P48730)
[4] = target: Glycogen synthase kinase-3 beta (Homo sapiens) (UniProt P49841)
[5] = target: Mitogen-activated protein kinase 1 (Homo sapiens) (UniProt P28482)
[6] = target: T1, Aurora kinase A (Homo sapiens) (UniProt O14965)
T1 sequence (whole entry): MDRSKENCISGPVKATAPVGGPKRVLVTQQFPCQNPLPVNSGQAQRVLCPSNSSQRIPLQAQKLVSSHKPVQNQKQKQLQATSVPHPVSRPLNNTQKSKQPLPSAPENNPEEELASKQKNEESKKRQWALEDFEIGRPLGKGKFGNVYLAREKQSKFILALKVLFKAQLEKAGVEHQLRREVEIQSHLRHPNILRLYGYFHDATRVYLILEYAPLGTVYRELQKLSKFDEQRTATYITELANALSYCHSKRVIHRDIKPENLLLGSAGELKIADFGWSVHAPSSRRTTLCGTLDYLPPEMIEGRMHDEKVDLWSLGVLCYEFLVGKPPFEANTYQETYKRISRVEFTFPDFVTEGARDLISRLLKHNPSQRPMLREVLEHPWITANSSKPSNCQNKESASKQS

Sequence of Casein kinase I isoform delta (Homo sapiens) (P48730 whole entry, looked up, canonical isoform): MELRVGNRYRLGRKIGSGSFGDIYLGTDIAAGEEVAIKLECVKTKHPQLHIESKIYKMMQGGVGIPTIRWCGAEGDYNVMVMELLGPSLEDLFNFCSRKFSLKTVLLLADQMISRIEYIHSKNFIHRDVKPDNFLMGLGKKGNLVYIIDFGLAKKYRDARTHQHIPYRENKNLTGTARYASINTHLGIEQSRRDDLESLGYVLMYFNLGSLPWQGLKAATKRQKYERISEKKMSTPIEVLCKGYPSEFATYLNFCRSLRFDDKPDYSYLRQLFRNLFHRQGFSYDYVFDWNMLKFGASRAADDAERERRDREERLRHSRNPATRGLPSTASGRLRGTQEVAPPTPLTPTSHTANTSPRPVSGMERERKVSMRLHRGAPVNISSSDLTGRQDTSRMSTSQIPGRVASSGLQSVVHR
Sequence of Tyrosine-protein kinase ABL1 (Homo sapiens) (P00519 whole entry): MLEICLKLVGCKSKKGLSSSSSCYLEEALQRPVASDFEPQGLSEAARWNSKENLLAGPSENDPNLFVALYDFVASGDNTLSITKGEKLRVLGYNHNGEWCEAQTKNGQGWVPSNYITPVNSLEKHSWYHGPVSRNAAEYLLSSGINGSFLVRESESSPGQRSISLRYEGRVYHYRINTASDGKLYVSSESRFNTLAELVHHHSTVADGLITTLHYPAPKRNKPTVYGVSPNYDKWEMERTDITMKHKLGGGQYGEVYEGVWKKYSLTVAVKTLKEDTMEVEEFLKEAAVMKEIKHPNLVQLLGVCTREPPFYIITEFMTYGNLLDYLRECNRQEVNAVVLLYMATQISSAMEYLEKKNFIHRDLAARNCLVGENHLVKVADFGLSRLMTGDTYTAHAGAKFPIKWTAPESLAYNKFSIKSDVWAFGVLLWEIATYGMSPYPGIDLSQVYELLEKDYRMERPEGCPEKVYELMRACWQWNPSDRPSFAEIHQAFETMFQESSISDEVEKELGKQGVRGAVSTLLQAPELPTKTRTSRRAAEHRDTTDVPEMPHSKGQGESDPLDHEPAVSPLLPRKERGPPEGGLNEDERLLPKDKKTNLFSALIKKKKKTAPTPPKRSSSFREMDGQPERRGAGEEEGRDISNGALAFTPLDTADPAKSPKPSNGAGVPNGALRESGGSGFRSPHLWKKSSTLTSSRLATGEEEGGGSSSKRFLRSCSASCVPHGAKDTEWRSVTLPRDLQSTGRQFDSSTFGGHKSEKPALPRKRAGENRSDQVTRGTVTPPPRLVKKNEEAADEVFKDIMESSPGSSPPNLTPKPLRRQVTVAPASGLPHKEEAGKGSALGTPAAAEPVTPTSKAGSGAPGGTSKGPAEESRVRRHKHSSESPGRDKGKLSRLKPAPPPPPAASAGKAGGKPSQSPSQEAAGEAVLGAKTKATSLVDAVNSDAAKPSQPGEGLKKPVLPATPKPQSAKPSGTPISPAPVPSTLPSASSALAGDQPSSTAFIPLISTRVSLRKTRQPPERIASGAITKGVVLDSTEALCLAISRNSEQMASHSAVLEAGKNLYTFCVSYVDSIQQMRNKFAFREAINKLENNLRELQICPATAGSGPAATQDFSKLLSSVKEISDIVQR
Sequence of Mitogen-activated protein kinase 1 (Homo sapiens) (P28482 whole entry): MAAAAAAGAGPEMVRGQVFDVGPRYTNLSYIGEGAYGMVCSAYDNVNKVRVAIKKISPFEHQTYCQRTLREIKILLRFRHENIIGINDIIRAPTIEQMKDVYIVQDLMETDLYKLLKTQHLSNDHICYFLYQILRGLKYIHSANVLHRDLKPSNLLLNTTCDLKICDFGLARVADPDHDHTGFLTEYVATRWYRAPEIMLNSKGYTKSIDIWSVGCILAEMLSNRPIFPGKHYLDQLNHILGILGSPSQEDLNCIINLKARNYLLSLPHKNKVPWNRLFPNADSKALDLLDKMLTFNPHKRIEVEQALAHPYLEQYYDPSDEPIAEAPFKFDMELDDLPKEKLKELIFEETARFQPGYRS
Sequence of Glycogen synthase kinase-3 beta (Homo sapiens) (P49841 whole entry, looked up): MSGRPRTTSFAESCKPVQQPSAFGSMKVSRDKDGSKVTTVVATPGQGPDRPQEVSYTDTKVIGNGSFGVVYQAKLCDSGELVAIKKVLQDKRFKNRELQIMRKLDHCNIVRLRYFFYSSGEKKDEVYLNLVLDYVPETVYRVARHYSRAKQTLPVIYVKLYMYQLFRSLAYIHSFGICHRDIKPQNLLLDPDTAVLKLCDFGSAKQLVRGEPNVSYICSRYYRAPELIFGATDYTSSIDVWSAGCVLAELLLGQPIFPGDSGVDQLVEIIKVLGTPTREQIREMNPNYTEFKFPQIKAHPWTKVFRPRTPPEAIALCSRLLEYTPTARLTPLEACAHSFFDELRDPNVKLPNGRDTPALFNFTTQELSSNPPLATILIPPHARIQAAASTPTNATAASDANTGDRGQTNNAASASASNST

SMILES	ΔTm [1]	ΔTm [2]	ΔTm [3]	ΔTm [4]	ΔTm [5]	ΔTm [6]
CC(C)(C)C(=O)NCc1ccc(Cl)c(C(=O)Nc2ncc[nH]2)c1	0.08 °C	0.44 °C	-0.14 °C	0.45 °C	-0.01 °C	-0.18 °C
O=C1CCCc2[nH]c(-c3ccnc(NCC4CC4)c3)c(Nc3ccccc3)c21	-0.41 °C	0.46 °C	3.16 °C	1.37 °C	-0.73 °C	0.11 °C
COc1ccc(F)c(F)c1C(=O)c1cnc(NC2CCN(S(C)(=O)=O)CC2)nc1N	0.33 °C		0.3 °C	7.07 °C	0.27 °C	0.02 °C
Oc1c(CN2CCCC2)cc(COCc2ccccc2)c2cccnc12	0.07 °C	0.07 °C	1.22 °C	-0.76 °C	0.33 °C	-1.78 °C
COc1cc(C)c(S(=O)(=O)N(C)CCC(=O)N[C@H]2CC[C@@H](N3CCC4CN(C)CC4C3)CC2)c(C)c1 (some centres undefined)	0.38 °C	-0.04 °C	0.64 °C	0.15 °C	0.83 °C	-0.36 °C
CN[C@@H](C)C(=O)N[C@H](C(=O)N1CCC[C@H]1C(=O)N[C@@H]1CCCc2ccccc21)C1CCCCC1	0.2 °C	0.07 °C	1.13 °C	-0.99 °C	0.48 °C	-0.97 °C
COc1ccc(COc2ccc(Cc3cnc(N)nc3N)cc2OC)cc1	-0.19 °C		-0.66 °C	-0.98 °C	0.25 °C	-0.26 °C
COc1c(NC(=O)c2cc3cccc(Oc4ccnc(C(=O)N5CCN(C)CC5)c4)c3n2C)cc(C(C)(C)C)cc1NS(C)(=O)=O	0.38 °C	-0.2 °C	0.73 °C	-0.6 °C	0.86 °C	-1.1 °C
COc1cc2ncnc(Nc3ccc4c(cnn4Cc4ccccc4)c3)c2cc1OC	-2.25 °C	-2.73 °C	0.02 °C	-2.74 °C	-0.38 °C	0.63 °C
O=C1NC(=NCc2cccs2)SC1=Cc1ccc2ncccc2c1	2.9 °C		0.75 °C	3.78 °C	0.66 °C	-0.94 °C
COCc1nc2cnc3cc(-c4c(C)noc4C)c(OC[C@H]4CCNC4)cc3c2n1[C@H](C)c1ccccc1	0.08 °C	0.87 °C	0.07 °C	-0.83 °C	0.35 °C	-0.39 °C
Nc1nccc(-c2c(-c3ccc(F)cc3)ncn2C2CCCCC2)n1	2.76 °C	-0.08 °C	8.08 °C	2.6 °C	0.33 °C	-0.66 °C
Cc1ncc(C(=O)Nc2cc(C(C)(C)C)on2)cc1-n1cc(-c2cnn(C)c2C)nn1	9.67 °C	0.45 °C	2.28 °C	-0.79 °C	0.26 °C	-0.09 °C
N=C(N)Nc1cc(C2CCNCC2)cc(C(F)(F)F)c1	0.05 °C	0.64 °C	0.15 °C	-0.15 °C	0.15 °C	-0.12 °C
CN1C(=O)c2ccccc2N(C)c2nc(Nc3cnn(C4CCNCC4)c3)ncc21	9.76 °C	1.04 °C	0.9 °C	0.14 °C	0.53 °C	16.4 °C
COc1cc2ncnc(Nc3cccc(O)c3)c2cc1OC	8.2 °C		2.54 °C	3.7 °C	0.61 °C	2.79 °C
O=C(Nc1ccc(OC(F)(F)Cl)cc1)c1cnc(N2CC[C@@H](O)C2)c(-c2cc[nH]n2)c1		1.08 °C	0.99 °C	0 °C	0.21 °C	0.17 °C
Cn1c(Nc2c(Cl)cccc2Cl)nc2ccc3nc[nH]c(=O)c3c21	9.85 °C	0.91 °C	0.64 °C	1.08 °C	0.09 °C	1.49 °C
N#C/C(=C\c1ccc(O)c(O)c1)C(=O)OCCc1cccs1	2.18 °C	1.1 °C	2.15 °C	0.01 °C	0.37 °C	4.16 °C
CCOc1cc(CC(=O)N[C@@H](CC(C)C)c2ccccc2N2CCCCC2)ccc1C(=O)O	-0.58 °C	0.05 °C	-0.05 °C	0.38 °C	-0.15 °C	-0.16 °C
CC[C@@H]1C(=O)N(C)c2cnc(Nc3ccc(C(=O)NC4CCN(C)CC4)cc3OC)nc2N1C1CCCC1	1.51 °C	0.58 °C		0.02 °C	0.15 °C	-0.18 °C
CNc1oc(-c2cccc3ccccc23)nc1C#N	0.54 °C	0.95 °C	-0.04 °C	0.49 °C	0.02 °C	0.57 °C
CCN1CCN(Cc2ccc(Nc3ncc(F)c(-c4cc(F)c5nc(C)n(C(C)C)c5c4)n3)nc2)CC1	3.44 °C		4.97 °C	11.1 °C	1.41 °C	3.81 °C
CN(C)CCCN1c2ccccc2Sc2ccc(Cl)cc21	0.03 °C	0.8 °C	0.05 °C	-0.47 °C	0.34 °C	-0.47 °C
Fc1ccc(-c2nc(-c3ccc4ccccc4c3F)[nH]c2-c2ccncc2)cc1	4.64 °C	-0.5 °C	4.6 °C	8.59 °C	0.03 °C	0.26 °C
CC1(C)C(=O)N([C@H]2CCc3c(O)cccc32)c2nc(Nc3cccc(CN4CCCC4)c3)ncc21		6.13 °C	2.09 °C	6.72 °C	5.19 °C	12.8 °C
O=C(NC1CCNCC1)c1n[nH]cc1NC(=O)c1c(Cl)cccc1Cl	0.36 °C		0.04 °C	11.4 °C	-0.04 °C	-1.05 °C
CC(C)N1CCN(Cc2cnc(-c3cc(-c4cccc5[nH]ccc45)cc4[nH]ncc34)o2)CC1	2.44 °C	0.6 °C	1.32 °C	3.63 °C	0.24 °C	4.96 °C
COc1ccc(N(C(=O)Nc2c(C)cccc2C)c2cc(Nc3ccc(N4CCN(C)CC4)cc3)ncn2)c(OC)c1		0.7 °C	2.65 °C	3.75 °C	0.48 °C	10.1 °C
